As a reminder, the inhibition is the relative decrease from the control value, in per cent.

Molecules are shown by their SMILES. Hit rate of the full screen: of about 47,000 compounds, about 2,000 (4.3%) were called active. Cut-off read from the data, not from the text of the source: active = inhibition above about 30%; inactive = the rest. Shown is part of a subset that was picked to be rich in actives.

The assay deals with Ubiquitin carboxyl-terminal hydrolase 8 (Homo sapiens) (UniProt P40818). Description: inhibitors of human USP8 deubiquitinase (AID 1645853). To be noted: purified USP8, Ub-rhodamine cleavage fluorescence, 30 min; at 20 µM; active compounds read high.
Chain of Ubiquitin carboxyl-terminal hydrolase 8 (Homo sapiens) (P40818 whole entry, looked up): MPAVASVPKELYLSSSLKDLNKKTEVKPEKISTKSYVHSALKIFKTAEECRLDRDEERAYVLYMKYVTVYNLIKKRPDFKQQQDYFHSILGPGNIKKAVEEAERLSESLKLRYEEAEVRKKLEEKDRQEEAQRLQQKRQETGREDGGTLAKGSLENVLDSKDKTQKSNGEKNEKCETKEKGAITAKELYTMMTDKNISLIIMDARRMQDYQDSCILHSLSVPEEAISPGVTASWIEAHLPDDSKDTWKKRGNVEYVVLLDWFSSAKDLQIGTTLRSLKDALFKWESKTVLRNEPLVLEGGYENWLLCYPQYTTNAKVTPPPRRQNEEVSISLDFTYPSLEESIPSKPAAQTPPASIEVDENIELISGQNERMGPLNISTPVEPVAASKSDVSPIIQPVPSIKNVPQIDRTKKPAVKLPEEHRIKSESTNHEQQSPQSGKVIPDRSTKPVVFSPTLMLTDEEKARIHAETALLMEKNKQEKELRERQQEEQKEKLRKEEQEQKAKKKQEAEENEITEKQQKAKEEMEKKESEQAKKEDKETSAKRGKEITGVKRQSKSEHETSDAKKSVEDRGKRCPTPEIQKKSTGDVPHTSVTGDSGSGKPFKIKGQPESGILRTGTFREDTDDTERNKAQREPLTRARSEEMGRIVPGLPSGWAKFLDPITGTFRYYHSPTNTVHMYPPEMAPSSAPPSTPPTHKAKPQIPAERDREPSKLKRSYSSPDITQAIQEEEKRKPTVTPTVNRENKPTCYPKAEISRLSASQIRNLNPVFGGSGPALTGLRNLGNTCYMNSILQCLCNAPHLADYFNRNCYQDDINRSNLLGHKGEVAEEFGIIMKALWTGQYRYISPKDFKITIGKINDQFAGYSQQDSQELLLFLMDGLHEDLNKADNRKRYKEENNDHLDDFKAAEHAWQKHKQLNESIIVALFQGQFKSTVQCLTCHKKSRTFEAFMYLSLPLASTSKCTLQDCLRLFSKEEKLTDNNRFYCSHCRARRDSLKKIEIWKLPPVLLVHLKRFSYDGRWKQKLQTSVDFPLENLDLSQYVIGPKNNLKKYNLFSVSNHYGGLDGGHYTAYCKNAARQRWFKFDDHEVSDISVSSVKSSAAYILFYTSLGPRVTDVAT
Take `COc1cccc(C2C(C(=O)Nc3ccccc3C)=C(C)Nc3ncnn32)c1OCc1ccccc1` (centres undefined): the inhibition was -22.6% (inactive).

`CCCCCn1c(=O)c2sccc2n2c(CCC(=O)NC3CC3)nnc12`: the inhibition is 5.66% (inactive).

Take `Cc1ccc(N2CCCS2(=O)=O)cc1NC(=O)Cc1ccc(Cl)cc1`: the inhibition is 15.3% (inactive). Turning to `O=C(CSc1nnc(-c2cccnc2)o1)N1CCN(c2ccc(F)cc2)CC1`, the inhibition is 19% (inactive). With `COc1ccc(CC(=O)Nc2ccc3c(c2)CCC3)cc1S(=O)(=O)N1CCOCC1` the figure was 0.366% (inactive); with `Cn1cc(-c2nc(CN3CCCC3Cn3cccn3)cs2)cn1` (centres undefined), -48.6% (inactive). With `O=C(C1CCCCC1)N1CCN(c2ncnc3c2nnn3Cc2ccccc2)CC1` the figure was 6.37% (inactive); with `CCN(CC)c1nc2ccccc2nc1C(=O)Nc1ccc(N2CCOCC2)cc1`, -1.27% (inactive); with `O=C(Nc1ccc2oc(-c3ccccc3)nc2c1)c1cccc(-n2cnnc2)n1`, 3.67% (inactive). Regarding `O=C1CC(C(=O)Nc2ccccc2F)N=C(N2CCN(c3ccccc3F)CC2)N1` (centres undefined), the inhibition was 3.41% (inactive). As for `COc1cccc(CN2C(=O)c3ccccc3C2C(=O)NCc2ccccc2OC)c1` (centres undefined), the figure is 34.7% (active); as for `Cc1ccn2cc(-c3ccc(NS(=O)(=O)c4cc(C)c(C)cc4C)cc3)nc2n1`, 21.4% (inactive); as for `O=C1NC2(COC3(CCN(Cc4cccnc4)CC3)C2)Nc2ccc(Cl)cc21` (centres undefined), -202% (inactive). As for `Fc1ccc(-n2cc(-c3ccccc3)c3c(NCc4ccco4)ncnc32)cc1`, the inhibition was 5.27% (inactive). As for `CCCCN(c1ccccc1)S(=O)(=O)c1cccc(C(=O)OCC(=O)NCc2ccc3c(c2)OCO3)c1`, the inhibition was 22.8% (inactive). With `COc1cccc(S(=O)(=O)N2CCC(c3nccc(C)n3)C2)c1` (centres undefined) the figure was 0.292% (inactive); with `CCOC(=O)c1cc2c(ccn2C)n1CC(=O)N1CCc2ccccc2C1`, -42.9% (inactive); with `CC1Oc2ccccc2N(Cc2nc(-c3cccc(F)c3)no2)C1=O` (centres undefined), -3.17% (inactive). With `COc1ccc(-c2nc(-c3cccs3)no2)cc1OC` the figure was -15.4% (inactive); with `COc1ccc(NC(=O)CSc2cn(CC(=O)N3CCCC3)c3ccccc23)cc1`, -38.7% (inactive). With `c1coc(CNc2nc(Nc3cccc4ccccc34)nc3ccccc23)c1` the figure was 35.8% (active); with `COc1cccc(NC(=O)Cn2c(-c3ccccc3)nc(C)cc2=O)c1`, 2.3% (inactive). Regarding `C[C@H](NC(=O)c1ccc2c(c1)OCO2)c1nc2cc(-c3ccc(F)cc3)ncn2n1`, the inhibition was 18% (inactive). As for `COc1ccc(-c2nc(C3CC(=O)N(c4ccccc4)C3)no2)cc1` (centres undefined), the figure is 12.9% (inactive). In the case of `CN1C(=O)C(C)(C)COc2ccc(NS(=O)(=O)c3cccc(F)c3)cc21`, the inhibition was 11.7% (inactive). For `CCCNc1nc(Nc2ccc(OC)cc2)c2cnn(C)c2n1`, the inhibition is -0.418% (inactive). As for `COc1ccc(CNC(=O)Cn2c(C)nc3onc(C)c3c2=O)cc1`, the figure is 2.79% (inactive); as for `O=C(COC(=O)c1ccc(F)cc1)NC1CCCc2ccccc21` (centres undefined), 7.36% (inactive); as for `COc1cc2c(cc1OC)C(c1cccs1)N(C(=O)c1ccc3n[nH]nc3c1)CC2` (centres undefined), 6.71% (inactive). As for `CC(C)OC(=O)c1cc2c(ccn2-c2ccc(F)cc2)n1Cc1ccccn1`, the figure is 64% (active); as for `COc1cccc(NC(=O)Nc2nccn(-c3ccccc3)c2=O)c1`, 5.06% (inactive). As to `COc1cccc(-c2cc3c(=O)n(Cc4nc(-c5ccccc5C)no4)ccn3n2)c1`, the inhibition is 0.201% (inactive). With `COc1ccccc1CNC(=O)c1ccc(Cl)c(S(=O)(=O)N2CCCC2)c1` the figure was -5.09% (inactive).

Consider `O=C(Cc1cccc(C(F)(F)F)c1)Nc1cccn2ncnc12`, for which the inhibition was 2.29% (inactive).

As for `c1ccc(-c2ccc(NCc3ccc4c(c3)OCO4)nn2)cc1`, the inhibition was 92% (active). With `Cc1cc(C)c2nc3c(cc2c1)CN(Cc1ccco1)C(=O)O3` the figure was 75.7% (active); with `Cc1ccnc(SCc2nc(-c3ccc4c(c3)ncn4C)no2)n1`, 2.93% (inactive); with `O=C1NC(c2ccccc2)=N/C1=C/c1ccc(F)cc1`, -0.962% (inactive).

With `O=S(=O)(Nc1ccc2[nH]ncc2c1)c1ccccc1Cl`, the inhibition was 47% (active). As for `Cc1cnc(NC(=O)Cn2cnc3c2c(=O)n(C)c(=O)n3C)s1`, the figure is 19.6% (inactive); as for `N#Cc1cccc(CSc2ncnc(N)n2)c1`, 18.1% (inactive). As for `O=C(Nc1ccc(-c2nc3cnccc3o2)c(O)c1)c1ccc(-c2ccccc2)cc1`, the figure is -4.15% (inactive). With `COc1ccc(-c2nc3c(c(=O)c4ccccc4n3C)c(=O)n2Cc2ccco2)cc1` the figure was 89.7% (active). For `CNC(=O)C1(C)CN(C(=O)c2ccc3[nH]c(C)c(C)c3c2)CCO1` (centres undefined), the inhibition was -61.8% (inactive). With `Cn1c2c(c(=O)n(C)c1=O)C(c1cccc(Cl)c1Cl)CC(=O)N2` (centres undefined) the figure was -0.255% (inactive); with `Cc1ccc(-c2cc(C(F)F)n3ncc(C(=O)NCC(C)C)c3n2)cc1`, 25.9% (inactive); with `CC(C)(C)c1nn(-c2ccccc2)c2[nH]c(=O)c(CNCCc3ccccc3)cc12`, 85% (active). As for `O=C(c1cnn(-c2ccc(Cl)cc2)n1)c1cccs1`, the figure is 2.7% (inactive). As for `Cc1nc(-n2[nH]c(C)c(CC(=O)N3CCOCC3)c2=O)sc1C`, the figure is 8.41% (inactive). On to `O=C(NC1CCCCC1)c1ccc2c(=O)nc3c(-c4ccccc4F)n[nH]n3c2c1`, for which the inhibition was 49.8% (active). With `CS(=O)(=O)c1ccc(CN2CCC3(C/C=C/Cc4ccccc4OCC(=O)NC3)CC2)cc1` the figure was -3.81% (inactive); with `CCOC(=O)c1cc(S(=O)(=O)Nc2ccc(OC)c(Cl)c2)cn1C`, 11.8% (inactive). As for `COc1cccc(CCNC(=O)Cc2cc(-c3ccc(C)cc3)on2)c1`, the figure is -12.1% (inactive). As for `COc1cccc(CNC(=O)c2ccc(-c3cncnc3)nc2)c1`, the figure is -15.9% (inactive); as for `Cc1ccc(CC(=O)N2CCN(C(=O)c3cc(-c4ccccn4)n[nH]3)CC2)cc1`, -164% (inactive); as for `COCCNC(=O)c1ccc2nnc3ncn(C(C)C)c3c2c1`, -31.7% (inactive).

With `O=C(NCc1ccc2c(c1)OCO2)c1cc2c(s1)CS(=O)(=O)C2`, the inhibition is 47.6% (active).

On to `O=C(Nc1ccccc1)N1CCN(c2ncccc2-c2nnc(C3CC3)o2)CC1`, for which the inhibition was -5.37% (inactive). For the molecule `O=C(Cc1ccccc1Cl)Nc1ccc(N2CCOCC2)cc1`, the inhibition was 51.8% (active). As for `CSc1cccc(NC(=O)COc2ccc(C(=O)c3ccccc3)cc2)c1`, the figure is -0.948% (inactive). With `CC(c1ccccc1)n1c(CCCNC(=O)C2CCCCC2)nc2ccccc21` (centres undefined) the figure was -8.43% (inactive); with `Cc1ccc(N2CC(c3nnc(NC(=O)CCCc4ccccc4)s3)CC2=O)cc1` (centres undefined), -58.7% (inactive); with `CCOc1ccc(Nc2nc(O)c(CC(=O)Nc3cccc(C)c3)s2)cc1`, 29.3% (inactive). As for `Cc1cc(NC(C)C)n2ncc(-c3ccc(Cl)cc3)c2n1`, the figure is -13.7% (inactive); as for `Cn1cc(-c2nc(C(=O)Nc3ccc(F)cc3)cs2)c2cccnc21`, 30.4% (active). For the molecule `COc1ccc(-c2nc(-c3nnn(Cc4cccc(F)c4)c3C)no2)cc1`, the inhibition was 0.245% (inactive). In the case of `CCn1c(-c2ccccc2)c(C(=O)COC(=O)C(NC(=O)c2ccccc2)C(C)C)c2ccccc21` (centres undefined), the inhibition was 13.1% (inactive). As for `O=C(c1ccccc1)c1ccc(NC2CCCc3ccccc32)c([N+](=O)[O-])c1` (centres undefined), the figure is -7.98% (inactive). As for `CC(C)CCNC(=O)C1(C)Cn2c(cc3ccccc32)C(=O)N1Cc1ccccc1F` (centres undefined), the figure is 0.22% (inactive). Regarding `O=C(O)c1c2c(nc3ccccc13)/C(=C/c1ccc(F)cc1)CCC2`, the inhibition was 35.2% (active). As for `COc1cc2c(cc1OC)CN(C(=O)c1cc(=O)c3ccccc3o1)CC2`, the figure is 3.84% (inactive); as for `Cc1ccnc(C2CN(C(=O)CCn3cnc4ccccc43)CCO2)n1` (centres undefined), 19.3% (inactive). As for `O=[N+]([O-])c1ccc(S(=O)(=O)N2CCN(c3nc4ccccc4s3)CC2)cc1`, the figure is -0.0867% (inactive); as for `O=C(Cc1cccc(F)c1)NC1(c2nc(C3CC3)no2)CCCCC1`, 5.33% (inactive); as for `O=C(CCc1csc(NC(=O)c2ccc(=O)[nH]c2)n1)NCCc1c[nH]c2ccccc12`, 62.3% (active). With `CCC1=N[C@@]2(CC[C@@H]3CN(C(=O)Nc4ccc(CC)cc4)C[C@@H]32)C(=O)N1C` the figure was -21.1% (inactive); with `Cn1nc(C2CCN(Cc3ccc4c(c3)CC(C)(C)O4)CC2)c2nccnc21`, -31% (inactive). For `CC(C)C(=O)N1CCN2[C@H](C[C@@H](C(=O)N(C)C)[C@]23C(=O)Nc2ccccc23)C1`, the inhibition was 18.9% (inactive). With `Cc1nnn(C23CC4CC(CC(C(=O)NC5CCCC5)(C4)C2)C3)n1` the figure was 30.1% (active); with `O=C(Nc1c2c(nn1-c1cccc(Cl)c1)CS(=O)(=O)C2)c1cccs1`, 9.3% (inactive).

`Cc1oc(CNC(=O)Cc2ccc(Cl)cc2)nc1C(=O)N1CCC(C)CC1`: the inhibition is 0.0949% (inactive). In the case of `CC(=O)NC(Cc1cccc(C)c1)C(=O)NC1CCN(C(=O)c2cccc(C)c2)CC1` (centres undefined), the inhibition is -1.31% (inactive). As for `Cc1nc(-c2cccc(NC(=O)C3CCN(c4ccccc4)C3=O)c2)no1` (centres undefined), the figure is 27.7% (inactive); as for `Cc1nc(C2CCCN2C(=O)c2ccc(OCC3CC3)nc2)no1` (centres undefined), 5.37% (inactive). Take `Cc1ccc(F)cc1NC(=O)c1cnc(-c2ccccc2)nc1-c1ccncc1`: the inhibition was 12.2% (inactive). With `Cc1cc(Cl)ccc1OCCCC(=O)NCc1ccccn1`, the inhibition is -25% (inactive).

For the molecule `O=C(Cn1cccc(-c2nc(-c3ccccc3)no2)c1=O)Nc1ccccc1F`, the inhibition is 90.4% (active). Turning to `CCc1cc(=O)n(CC(=O)Nc2cc(C)on2)c(-c2ccccc2)n1`, the inhibition was -44.3% (inactive). As for `Cc1nn(-c2ccccc2)c2[nH]c(=O)c(C#N)c(-c3ccco3)c12`, the figure is 10.2% (inactive). As for `COC(=O)C1CCN(C(=O)CC[C@H]2CNC(=O)[C@@H]3[C@@H](CCN3Cc3ccc(C)cc3)N2C)CC1`, the figure is 35.8% (active); as for `COc1cc(-c2nc3c4cnn(-c5ccccc5)c4ncn3n2)cc(OC)c1OC`, -3.12% (inactive). Consider `CN(C)S(=O)(=O)N1CCOC(c2cncc(-c3cccc(F)c3)n2)C1` (centres undefined), for which the inhibition is -2.26% (inactive). With `COc1ccc2c(c1)c(N1CCCC1=O)c(C(=O)NCc1ccccn1)n2C` the figure was -0.85% (inactive); with `CCOc1ccc(-c2noc(-c3nn(-c4cccc(OC)c4)ccc3=O)n2)cc1`, 81.8% (active); with `Cc1ccc(C)c(NC(=O)c2cn(C)cc3c(=O)n(-c4ccccc4)nc2-3)c1`, -13.8% (inactive). As for `Nc1ccccc1-c1nnc(Cc2ccccc2)c(=O)[nH]1`, the inhibition is -0.271% (inactive). As for `CC1(C)[C@H](Cc2cc(-c3ccccc3)on2)C[C@@H]1NC(=O)C1CC1`, the figure is -0.801% (inactive).

For `CC(C)(C)c1ccc(Cn2nnc3c(=O)[nH]c(C4CCN(S(=O)(=O)c5ccc6c(c5)OCCO6)CC4)nc32)cc1`, the inhibition was 7.01% (inactive). As for `COc1ccccc1CN1C(=O)c2cc3occc3n2CC1(C)C(=O)NC1CCCCC1` (centres undefined), the figure is 13.4% (inactive).

(Values after PubChem BioAssay AID1645853 (Buhrlage Lab, Dana-Farber Cancer Institute and Novartis …, 2021).)
